Results filed as inconclusive are left out. A number with no mark means an inactive call. Calls come from the whole dose curve.

Results on 40 molecules are retold here after PubChem BioAssay (Tox21).
% is set by controls: 0 for no effect and ±100 for the full control effect.

This assay can be described thus: p53 small molecule agonists, cell-based qHTS assay: qHTS cell viability counter screen (AID 1963581). Note: nearly all actives have a fitted effect of over 45% in size. Conditions: p53RE-bla HCT-116 viability, ATP luminescence, 16 h; series mostly up to 66 µM; activity change, negative = cytotoxicity: at the top concentration. From the text:
National Center for Advancing Translational Sciences [NCATS]
Division of Preclinical Innovation [DPI]
U.S. Environmental Protection Agency [EPA]
National Institutes of Environmental Health Sciences [NIEHS]
National Toxicology Program [NTP]
U.S. Food and Drug Administration [FDA]
p53, a tumor suppressor protein, is activated following cellular insult, including DNA damage and other cellular stresses. The activation of p53 regulates cell fate by inducing DNA repair, cell cycle arrest, apoptosis, or cellular senescence. The activation of p53, therefore, is a good indicator of DNA damage and other cellular stresses. The CellSensor p53RE-bla HCT-116 cell line (Invitrogen) contains a stably integrated beta-lactamase reporter gene under control of the p53 response elements. The activation of the reporter gene under culture conditions can be detected by fluorescence intensity. This cell line was used to screen the Tox21 compound library in a 1536-well plate format and to identify agonists that activate the p53 signaling pathway. The cytotoxicity of the Tox21 compound library against the p53 RE-bla HCT-116 cell line was tested in parallel by measuring the intra cellular ATP content in the same wells.
Tox21 Assay Protocol Summary:
The p53RE-bla cells were dispensed at 4,000 cells/5 ul/well in 1536-well black wall/clear bottom plates using a Multidrop dispenser. After the assay plates were incubated at a 37 C/5% CO2 incubator for 5 hours, 23 nL of compounds dissolved in DMSO, positive controls or DMSO only was transferred to the assay plate by a pin tool. The plates were incubated at 37 C for 16 hours. After 1 uL of LiveBLAzerTM B/G FRET substrate was added using a Flying Reagent Dispenser, the plates were incubated at room temperature for 2 hours, and fluorescence intensity was measured by an Envision plate reader. For cell viability readout that measures cytotoxicity, 4 ul/well of CellTiter-Glo reagent was added into the assay plates using a Flying Reagent Dispenser. After 30 min incubation at room temperature, the luminescence intensity in the plates was measured using a ViewLux plate reader.
(In general: Quantitative high-throughput screening tests each substance at several concentrations.)
As to `CCOC(=O)c1ccc(NC(=O)CN2CCCCC2)cc1`, the “activity change, negative = cytotoxicity” value was 4.43% [at 30.3 µM].

`c1ccc(C(O[C@H]2CCCN(CCc3ccc4c(c3)OCO4)C2)c2ccccc2)cc1`: the “activity change, negative = cytotoxicity” value is 0.354% [at 30.3 µM].

`C=CC(=O)O`: the “activity change, negative = cytotoxicity” value is -8.28% [at 30.3 µM].

As to `O=[N+]([O-])c1ccc2[nH]ncc2c1`, the “activity change, negative = cytotoxicity” value was 22.4%.

`COc1c(C)c2c(c(O)c1C/C=C(\C)CCC(=O)OCCN1CCOCC1)C(=O)OC2`: the “activity change, negative = cytotoxicity” value is -8.32% [at 30.3 µM].

With `CCCCCCCCCCCCCCCCCC(=O)OCCCCCCCCCCCCCC(C)C`, the “activity change, negative = cytotoxicity” value is 1.59%.

For `Cc1c(C)c2c(c(C)c1OC(=O)CCC(=O)O)CC[C@@](C)(CCC[C@H](C)CCC[C@H](C)CCCC(C)C)O2`, the “activity change, negative = cytotoxicity” value was 0.263%.

In the case of `Oc1ccccc1Cc1ccccc1O`, the “activity change, negative = cytotoxicity” value was 19.5%.

`c1ccc(CCNc2nc(-c3ccccc3)cs2)cc1`: the “activity change, negative = cytotoxicity” value was -12.8% [at 30.3 µM].

On to `Cc1cc(CCCOc2c(C)cc(-c3noc(C(F)(F)F)n3)cc2C)on1`, for which the “activity change, negative = cytotoxicity” value is -23.4% [at 30.3 µM].

As for `O=C1CCCC(=O)C1`, the “activity change, negative = cytotoxicity” value is 5.49%.

As for `Cc1c(C)c2c(c(C)c1OC(=O)CCC(=O)OCCO)CC[C@@](C)(CCC[C@H](C)CCC[C@H](C)CCCC(C)C)O2`, the “activity change, negative = cytotoxicity” value is -0.281% [at 30.3 µM].

On to `CC(C)C/C=C(\C=O)c1ccccc1`, for which the “activity change, negative = cytotoxicity” value was -11.5%.

Regarding `COc1cc2c(cc1N)oc1ccccc12`, the “activity change, negative = cytotoxicity” value is -0.0622%.

For the molecule `CCCCCCC(CCCCCCCCCCC(=O)OCC(COC(C)=O)OC(C)=O)OC(C)=O` (stereo not given), the “activity change, negative = cytotoxicity” value is 6.75% [at 30.3 µM].

Turning to `CC(C=O)Cc1ccc(C(C)C)cc1` (stereo not given), the “activity change, negative = cytotoxicity” value is 2.72%.

In the case of `CCn1nc(Cc2ccccc2)cc1C1CCN(C[C@H]2C[C@H](N(C)[C@@H](C(=O)O)C(C)C)C[C@@H]2c2cccc(F)c2)CC1`, the “activity change, negative = cytotoxicity” value is 0.0728%.

As for `CC(C)(C)NCCNC(C)(C)C`, the “activity change, negative = cytotoxicity” value is 1.35%.

For the molecule `Nc1nc(Cl)nc2c1ncn2[C@@H]1O[C@H](CO)[C@@H](O)[C@@H]1F`, the “activity change, negative = cytotoxicity” value is -19.7% [at 30.3 µM].

For `CO/N=C(\C(=O)O)c1csc(NC(=O)CCl)n1`, the “activity change, negative = cytotoxicity” value was -12.3% [at 30.3 µM].

With `CCNC(=O)C1CC(C)CCC1C(C)C` (stereo not given), the “activity change, negative = cytotoxicity” value is 4.74%.

Take `CC(C)[N+](C)(C)CC(O)COc1cccc2ccccc12` (stereo not given): the “activity change, negative = cytotoxicity” value was -1.17% [at 30.3 µM].

Turning to `NS(=O)(=O)c1cc(C(=O)NN2C[C@H]3[C@H]4CCC(C4)[C@H]3C2)ccc1Cl`, the “activity change, negative = cytotoxicity” value was -11.1% [at 30.3 µM].

With `CC1=NN(c2ccc(C(=O)O)cc2)C(=O)C1`, the “activity change, negative = cytotoxicity” value is 14.2%.

As to `CO[Si](CCCS)(OC)OC`, the “activity change, negative = cytotoxicity” value is 1.26%.

As for `Cc1scc2c1N(C(=O)CN1CCN(C)CC1)c1ccccc1NC2=O`, the “activity change, negative = cytotoxicity” value was 0.831% [at 30.3 µM].

Regarding `COC(=O)/C=C\C(=O)O`, the “activity change, negative = cytotoxicity” value was -1.47%.

For the molecule `CC(Oc1cc(Cl)ccc1Cl)C(=O)O` (stereo not given), the “activity change, negative = cytotoxicity” value was 4.6%.

For `O=C(Cn1ccnc1[N+](=O)[O-])NCCO`, the “activity change, negative = cytotoxicity” value was 8.57% [at 30.3 µM].

Consider `C[N+]1(CC2COC(c3ccccc3)(C3CCCCC3)O2)CCCCC1` (stereo not given), for which the “activity change, negative = cytotoxicity” value is -17.9% [at 30.3 µM].

With `O=C(O)c1cccc(Cl)n1`, the “activity change, negative = cytotoxicity” value is 8.72%.

On to `CC/C(=C\C(=N/O)C(N)=O)C(C)[N+](=O)[O-]` (stereo not given), for which the “activity change, negative = cytotoxicity” value is -20.5%.

As for `CCc1ccc(O)c(OC)c1`, the “activity change, negative = cytotoxicity” value was -17.9%.

With `CCCCCCOC(=O)C(C)C`, the “activity change, negative = cytotoxicity” value is 0.103%.

Turning to `O=C(OCC(COC(=O)c1ccccc1)(COC(=O)c1ccccc1)COC(=O)c1ccccc1)c1ccccc1`, the “activity change, negative = cytotoxicity” value is -10.2%.

In the case of `C=CC(C)C#N` (stereo not given), the “activity change, negative = cytotoxicity” value is 1.31%.

On to `C1OCOCO1`, for which the “activity change, negative = cytotoxicity” value is 1.56%.

Regarding `NCCCC[C@H](N[C@@H](CCc1ccccc1)C(=O)O)C(=O)N1CCC[C@H]1C(=O)O`, the “activity change, negative = cytotoxicity” value is -8.49% [at 30.3 µM].

As for `COC(=O)CCCC(=O)O`, the “activity change, negative = cytotoxicity” value is -9.64%.

On to `CCOc1nc(F)cc2nc(S(=O)(=O)Nc3c(Cl)cccc3C(=O)OC)nn12`, for which the “activity change, negative = cytotoxicity” value is -3.96%.
